Laboratory results: PubChem BioAssay AID588811 (Broad Institute, 2011)
Results with a measured potency or affinity are listed apart. Active and inactive are the calls of the source.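 Rule for the calls: active = compounds lowering signal whose fitted half-maximal concentration is at most twice the top tested dose; inconclusive = flat curve with 30 to 70% inhibition, or poor fit; inactive = the rest.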

Molecular target: Dual specificity protein kinase CLK1 (Homo sapiens) (UniProt P49759)
Experiment: inhibition of human CLK1 activity – biochemical, cherry-picked samples, selectivity assay for Dyrk1A inhibitor project, dose response (AID 588811)
Conditions: recombinant CLK1, ADP-Glo luminescence, 2 h; series mostly up to 12 µM

Dual specificity protein kinase CLK1 (Homo sapiens), sequence (P49759 whole entry, looked up): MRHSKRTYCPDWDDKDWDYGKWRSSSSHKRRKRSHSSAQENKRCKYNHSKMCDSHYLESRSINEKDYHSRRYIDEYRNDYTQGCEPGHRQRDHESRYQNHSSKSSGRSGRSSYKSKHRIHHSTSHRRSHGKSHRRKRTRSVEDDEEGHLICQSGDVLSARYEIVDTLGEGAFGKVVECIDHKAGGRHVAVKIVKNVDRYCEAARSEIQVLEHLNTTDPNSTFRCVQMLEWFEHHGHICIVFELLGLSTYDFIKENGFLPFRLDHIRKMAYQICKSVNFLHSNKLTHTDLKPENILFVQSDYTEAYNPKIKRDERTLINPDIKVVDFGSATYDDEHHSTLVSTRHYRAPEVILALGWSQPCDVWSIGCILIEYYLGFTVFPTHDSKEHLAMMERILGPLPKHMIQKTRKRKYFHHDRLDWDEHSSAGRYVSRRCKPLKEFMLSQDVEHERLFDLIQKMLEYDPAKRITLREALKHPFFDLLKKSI

Compound	outcome	activity change, negative = inhibition
Clc1ccccc1-c1ccc2ncnc(NCc3ccc4c(c3)OCO4)c2c1	inactive	–
O=C(NCc1ccco1)c1sc2ccccc2c1Cl	inactive	–
N#CCSc1nc(Nc2ccc3c(c2)OCO3)c2ccccc2n1	inactive	–
CCCC(=O)Nc1nc(-c2ccc3c(c2)OCCO3)cs1	inactive	–
COCCNC(=O)c1ccc2c(c1)nc(C)n2-c1cccc(F)c1	inactive	–
COc1ccc2c(Cl)c(C(=O)NCc3ccco3)sc2c1	inactive	–
N#Cc1c(C(F)(F)F)cc(-c2cccc(Cl)c2)[nH]c1=O	inactive	–
Clc1ccc(CNc2cc(-c3ccc4c(c3)OCO4)ncn2)cc1	inactive	–
Clc1ccc(CNc2nccc(-c3ccc4cn[nH]c4c3)n2)cc1Cl	inactive	–
Clc1cc(Cl)cc(CNc2cc(-c3ccc4c(c3)OCO4)ncn2)c1	inactive	–
Cc1noc(NS(=O)(=O)c2ccc(NC(=O)c3oc4ccc(F)cc4c3C)cc2)c1C	inactive	–
Cc1c(-c2ccnc(NCc3ccc(Cl)cc3)n2)sc(=O)n1C	inactive	–
Cc1ccnc(NC(=O)c2cccc(S(=O)(=O)N3CCN(c4ccccc4)CC3)c2)c1	inactive	–
CC(=O)Nc1cccc(NC(=O)c2cc3ccccc3o2)c1	inactive	–
COc1cccc(Nc2nc(NCCO)c3ccccc3n2)c1	–	-8.29% [at 1.35 µM] (inactive)
COc1cccc(-c2sc3ccccc3c2-c2ccc(OCCN3CCCC3)cc2)c1	inactive	–
Fc1cccc(Nc2nc(-c3ccncc3)nc3ccccc23)c1	inactive	–
